The list is not random: actives were taken first. Their share in the collection is about 4.8%.
hcDAF12 agonist: activates DAF-12 receptor from parasite H. contortus. hit rate 1.4% among 370,000. HEK293 hcDAF-12 lit1-tk-luc reporter, luminescence; 0% DMSO, 100% Δ7-dafachronic acid. AID 652067. activation, % at 6.8 µM;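 active means activation above the mean of all tested compounds plus 3 SD, cut at about 5.5% in these data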;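 further: 100% = response to 3 µM Δ7-dafachronic acid high control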
SMARCA2 act: SMARCA2 function activation, primary screen; hit rate 1% among 370,000; MG213 cells, MMTV-luciferase reporter, dexamethasone, overnight; activation, % at 9.1 µM; AID 652017; in the data active means activation above about 7.8%;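 further: 0% = vehicle wells and 100% = reference activator wells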
DAX1 inh-1: blocks DAX1 repression of SF-1 activated StAR promoter. AID 652010. HEK293T StAR-luciferase reporter, SF-1/DAX-1 repression relief. inhibition, % at 6.8 µM. hit rate 1.1% among 370,000;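 active means inhibition above the mean over all tested compounds plus 3 SD, cut at about 3.6% in these data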;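 further: 0% = DAX-1 cells with DMSO and 100% = cells lacking DAX-1 with DMSO; higher inhibition means more luminescence from relief of DAX-1 repression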
hgDAF12 agonist: agonists of H. glycines DAF-12 nuclear receptor | HEK293 GAL4-hgDAF12 UAS-luciferase reporter, agonist luminescence; normalized to butyrate control | activation, % at 6.8 µM | hit rate 1.8% among 370,000 | AID 687014;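 active means activation above a cutoff set at the mean of all screened compounds plus 3 SD, cut at about 10% in these data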;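 further: 0% = DMSO wells and 100% = sodium butyrate wells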
ssDAF-12 act: activators of S. stercoralis DAF-12 nuclear receptor | hit rate 1% among 370,000 | activation, % at 6.8 µM | AID 652126 | HEK293 ssDAF-12/GRIP1 lit1-tk-luc reporter, luminescence; % of 3 µM dafachronic acid response;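 active means activation above the mean over all tested compounds plus 3 SD, cut at about 0.9% in these data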;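 further: 0% = DMSO-only wells and 100% = 3 µM delta7-dafachronic acid wells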
DAX1 inh-2: inhibits human nuclear receptor DAX1; P51843; inhibition, % at 6.75 µM; HEK293 Gal4-DAX1 luciferase reporter, luminescence; hit rate 0.99% among 340,000;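 active means inhibition above the mean over all tested compounds plus 3 SD, cut at about 4.2% in these data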;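 further: 0% = DAX1-transfected cells with DMSO and 100% = empty-vector control cells with DMSO; inhibition shows as a rise in luminescence from relieved DAX1 repression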
Target sequence (P51843 207-470 limits assumed): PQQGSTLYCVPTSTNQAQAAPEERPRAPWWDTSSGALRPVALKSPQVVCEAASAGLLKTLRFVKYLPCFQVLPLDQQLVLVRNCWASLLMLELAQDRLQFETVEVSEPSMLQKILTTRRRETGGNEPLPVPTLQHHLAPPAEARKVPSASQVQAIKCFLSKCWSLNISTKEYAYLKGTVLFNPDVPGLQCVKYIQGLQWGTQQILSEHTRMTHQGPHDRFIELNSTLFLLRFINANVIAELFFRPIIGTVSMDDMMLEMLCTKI
SMARCA2 act conf: SMARCA2 activation, confirmation screen; shares compounds with SMARCA2 act; MG213 cells, MMTV-luciferase with dexamethasone, luminescence, overnight; MG213 cells expressing E1A, Rb sequestered; DMSO wells 0%, reference activator 100%; activation, % at 9.1 µM; hit rate 30% among 3,500; AID 652260;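 active means activation above its plate's cutoff, the mean activation of tested wells plus 3 SD, cut at about 7.9% in these data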
VP16 Luc act: activates GAL4-VP16 luciferase, flagging SMARCA2 activator hits; AID 686939; activation, % at 9.1 µM; HEK293 GAL4-VP16 pG5luc reporter, luciferase luminescence; scaled: DMSO wells 0%, SAHA wells 100%; hit rate 41% among 3,500; shares compounds with SMARCA2 act;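 active means activation above the solvent-only control well mean plus 3 SD, averaged across control plates, cut at about 5.2% in these data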
* = called active by the depositor; / = no result shown.

SMILES	hcDAF12 agonist	SMARCA2 act	DAX1 inh-1	hgDAF12 agonist	ssDAF-12 act	DAX1 inh-2	SMARCA2 act conf	VP16 Luc act
O=C(COC(=O)c1cc[n+]([O-])cc1)Nc1ccccc1Cl	2	11*	0	1	-1	-1	-1	-1
Cc1cccc(NC(=O)COc2ccc3c(c2)CCC3)n1	2	9.7*	3.8*	6	-1	1	6	5.5*
O=C(CCN1C(=O)c2ccccc2C1=O)N1CCN(Cc2ccccc2)CC1	-2	-3	0	-1	-1	-1	/	/
CC(=O)Nc1ccc(C(=O)c2ccccc2)cc1	-1	2	0	2	-1	0	/	/
CCN(CC)C(=O)CCc1nnc(Cc2cccc(C(F)(F)F)c2)o1	2	16*	1	13*	1	2	3	9.2*
COc1ccc(/C(N)=N/OC(=O)CC2CCCCC2)cc1OC	-1	0	-1	5	-1	1	/	/
C=CCN1C(=O)/C(=C/c2ccc(OC)cc2)S/C1=N/c1nccs1	0	10*	0	0	-2	0	-1	1
O=C(CSC(=S)N1CCCCC1)Nc1nc(-c2ccccc2)c(-c2ccccc2)o1	0	0	0	0	-1	1	/	/
O=C(N/N=C/C(Cl)=C\c1ccccc1)c1cnccn1	0	0	0	4	-1	0	/	/
CCC(C)[C@H](NC(=O)NCc1cccnc1)C(=O)OC (some centres not stated)	0	0	0	0	0	3	/	/
COc1cc(C(=O)c2cocc2C(=O)c2ccc3c(c2)OCO3)cc(OC)c1OC	-1	9.0*	-1	0	-1	0	0	6.3*
C=CCn1c(O)c(N=NC(=S)Nc2cccc(OC)c2)c2ccccc21	-4	10*	-2	-7	-2	-3	-1	3
CCOc1ccc(N2CC(O)(c3ccc(F)cc3)[N+]3=C2CCCC3)cc1 (configuration not stated)	-2	2	-1	-3	-1	0	/	/
COc1ccc(-c2nc(CS(=O)(=O)CC(=O)NCc3ccccc3Br)c(C)o2)cc1	-1	3	0	-1	-1	1	/	/
CCCOc1ccc(N2C(=O)CC(SCCN)C2=O)cc1 (configuration not stated)	4	10*	3	10	0	2	7.9*	6.6*
O=c1[nH]c2ccc(S(=O)(=O)Nc3ccc(-c4nnc5n4CCCCC5)cc3)cc2o1	3	12*	1	-1	-1	0	-2	1
Cc1nnc(NC(=O)c2cc(S(=O)(=O)N(C)C)ccc2N2CCCC2)s1	1	9.1*	-1	-1	-1	1	-4	0
O=C(c1ccccc1Sc1ccc([N+](=O)[O-])cc1Cl)N1CCOCC1	0	1	0	-4	-2	0	/	/
FC(F)(F)c1ccccc1Cc1c(-c2ccco2)nc2c3ccccc3ccn12	2	4	-1	-1	1	/	/	/
COc1c(C(=O)Nc2nccs2)ccc2ccccc12	5	10*	1	9	-1	3	10*	11*
O=C(Nc1cccnc1)c1ccc(C(=O)Nc2cccnc2)cc1	0	-1	0	0	-1	1	/	/
CCOC(=O)N1CCN(C(=O)Nc2ccccc2Cl)CC1	-2	9.0*	0	3	-2	0	1	2
COc1ccc(C(=O)NC2CC2)cc1OC1CCN(Cc2cc(C)c(C)cc2C)CC1	-1	9.1*	1	-3	-1	0	-1	2
N=c1c2c(-c3ccccc3)c(-c3ccccc3)n(Cc3ccccc3)c2ncn1CCCn1ccnc1	-1	15*	-1	-4	-1	-3	-1	-3
COc1ccc(N/C(C)=C/C(=S)Nc2ccccc2)cc1	10*	12*	1	19*	0	-1	3	2
SMILES	hcDAF12 agonist	SMARCA2 act	DAX1 inh-1	hgDAF12 agonist	ssDAF-12 act	DAX1 inh-2	SMARCA2 act conf	VP16 Luc act
CC(C)CNC(=O)c1c(N)n(/N=C/c2ccccn2)c2nc3ccccc3nc12	-2	8.5*	0	-1	-1	1	-7	3
COc1ccc(-c2cc(-c3ccc(OC)cc3)nc(-c3ccc4c(c3)NC(=O)CO4)c2)cc1	1	-4	0	2	0	2	/	/
CC(NC(=O)Nc1ccc(Cl)cc1)C1CCCO1 (configuration not stated)	1	3	0	4	-1	-1	/	/
OCCNCc1ccc(-c2ccccc2)cc1	3	8.2*	0	3	-1	0	1	0
Cc1ccc(SCC(=O)N2CCN(c3ccccn3)CC2)cc1	-1	1	0	4	-1	1	/	/
Cc1nc2c(Cl)c(C)nn2c2c1CCC2	-1	3	0	0	-2	0	/	/
Cc1nc(NCCN2CCOCC2)c2nnn(Cc3ccccc3Cl)c2n1	-1	-3	-1	0	-2	-1	/	/
CCCc1nc(-c2cc3ccc(C)cc3[nH]c2=O)no1	0	9.2*	0	2	-1	0	-1	2
CN(C(=O)c1ccc2c(c1)SC1=NS(=O)(=O)CCN12)C(c1ccccc1)c1ccccc1	-3	10*	0	-5	-1	-2	14*	3
O=C(NNC(=S)Nc1cccc2ccccc12)c1cccc(Br)c1	6	-1	0	0	0	0	/	/
CCNC(=S)NNC(=O)c1ccccc1Cl	1	8.2*	0	3	-2	0	6	0
Cn1cc(-c2nc3ccccc3[nH]2)c2ccccc21	5	9.0*	1	5	0	0	15*	4
CCOC(=O)c1sc(NC(=O)c2ccccc2OC)nc1C	-1	-1	3	7	-2	4	/	/
O=C(CCNC(=O)Cn1ccc2ccccc2c1=O)NCC1CCCC1c1ccccc1 (configuration not stated)	-1	-2	-1	-1	-1	2	/	/
Cc1cc(N/N=C(/CCC(=O)O)C(=O)O)nc2ccccc12	1	1	0	2	-1	0	/	/
COc1ccc(C(=O)OCCc2ccc(O)cc2)cc1	3	9.2*	1	12*	0	2	8.6*	12*
